Compound activity: PubChem BioAssay, National Center for Advancing Translational Sciences (NCATS)
ATXN viability – Viability Counterscreen for Primary qHTS for Inhibitors of ATXN expression; 400,000 tested, 0.49% active; Potency, µM (highest dose often 56.7 µM), usual class: cytotoxic; AID 651635, 2014; S2 cells (HEK-293 line with an ATXN2-luciferase reporter) viability, CellTiter-Fluor protease fluorescence, 24 h; note: nearly all actives have a fitted effect of over 40% in size
MCF10A rerep – A quantitative high throughput screen for small molecules that induce DNA re-replication in MCF 10a normal breast cells; 350,000 tested, 2.9% active; MCF 10A DNA re-replication, Hoechst nuclear intensity, 48 h; Potency, µM (doses to about 46.1 µM), most hits filed as activators; note: nearly all actives have a fitted effect of over 50% in size
SW480 rerep – A quantitative high throughput screen for small molecules that induce DNA re-replication in SW480 colon adenocarcinoma cells. SW480 DNA re-replication, Hoechst DNA content imaging, 48 h. Potency, µM (highest dose often 46.1 µM), hits mostly activators. 340,000 tested, 1.8% active. AID 624297, 2012; note: nearly all actives have a fitted effect of over 55% in size
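Compounds, transferred as 23 nL by pin tool, were incubated with cells for 48 hr; DNA content per nucleus was then quantified by Hoechst staining and fluorescence plate imaging.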
ATXN2 expr inh – Primary qHTS for Inhibitors of ATXN expression. HEK-293 ATXN2-luciferase reporter, luminescence, 24 h. Potency, µM (doses to about 57 µM), usual class: inhibitors. 360,000 tested, 0.72% active. AID 1745845, 2022; note: nearly all actives have a fitted effect of over 55% in size
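ATXN2-luciferase reporter cells (luciferase flanked by upstream and downstream ATXN2 gene portions) were treated 24 h at 37 °C with compounds at up to 57 uM. SteadyGlo luminescence gave expression; GF-AFC fluorescence gave viability.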
IL-1B inflam inh – qHTS for Inhibitors of Inflammasome Signaling: IL-1-beta AlphaLISA Primary Screen | THP-1 LPS/ATP IL-1B secretion, AlphaLISA, 16 h; active compounds read low | activity change, % at 57.5 µM | 360,000 tested, 4.7% active | AID 743279, 2014; in the data active = activity change below about -50%; inconclusive = mostly about -30% to -49%
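Secreted IL-1B measured by AlphaLISA bead assay after 16 h compound exposure of THP-1 cells; compounds (final up to 57.5 uM) added 1 h before LPS (250 ng/mL) and ATP (1.25 mM) stimulation; lower signal means less secretion.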
PINK1 modulator – A Quantitative High throughput Screen to Identify Chemical Modulators of PINK1 Expression. Potency, µM (highest dose often 76.6 µM), most hits filed as activators. 410,000 tested, 0.2% active. PINK1 immunofluorescence, high-content cytometry, 24 h; active = well fitted activation curve with a large enough effect; inconclusive = small, poorly fitted or top-dose-only effect; cell line not stated here; note: nearly all actives have a fitted effect of over 65% in size
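Measures PINK1 amount and localization on or inside mitochondria by immunofluorescence. Stable cells get compounds at 5 concentrations for 24 hours before fixation and staining; CCCP controls included.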
Each line names hits and unclear results; the compound was inactive in the other large screens. Most compounds without a hit are left out; they make up all but 7.1% or so of the library. Unless noted, calls come from the whole dose curve; as a rule, active = well fitted curve in the direction sought with a large enough effect; inconclusive = small, poorly fitted or top-dose-only effect, or another doubt; inactive = no such curve, though single readings can be large; an effect the other way counts as inactive or inconclusive.

Cc1cccc(OCCSc2nncn2C)c1	none
CCSc1nc(-c2ccccc2)nc(C(Cl)Cl)n1	ATXN viability inconclusive, MCF10A rerep 12µM, ATXN2 expr inh inconclusive
CCOc1ccc(CCN2C(=O)C(=O)N([C@@H](Cc3ccc(O)cc3)CN3CCC[C@H]3CN3C(=O)C(=O)NC[C@@H]3Cc3ccccc3)C[C@@H]2Cc2ccc(O)cc2)cc1	IL-1B inflam inh -52 (no result: MCF10A rerep, SW480 rerep)
CN1CCN(C(c2ccc(F)cc2)c2ccc3cccnc3c2O)CC1 (configuration not stated)	none (no result: ATXN2 expr inh)
CC(=O)Nc1sc(N/N=C/c2ccc(C)cc2)nc1-c1ccc(C)cc1	none (no result: ATXN2 expr inh)
O=C1N/C(=N\N=C\c2ccc3ncccc3c2)SC1Cc1ccc(SC(F)F)cc1 (configuration not stated)	MCF10A rerep 16µM, SW480 rerep inconclusive
CCCCn1c(=NC(=O)c2c(-c3c(F)cccc3Cl)noc2C)c(C(=O)OCC)cc2c(=O)n3ccccc3nc21	none (no result: MCF10A rerep, SW480 rerep, IL-1B inflam inh)
COc1ccccc1NC(=O)CN1CCN(C2c3ccccc3-c3ccccc32)CC1	MCF10A rerep 5.8µM, SW480 rerep inconclusive
Cc1ccc(C2=NN(CC(=O)NCCc3ccc(Cl)cc3)C(=O)CC2)cc1	none (no result: ATXN viability, MCF10A rerep, SW480 rerep, ATXN2 expr inh, IL-1B inflam inh)
CN(CC1CCN(CCc2cccc(C(F)(F)F)c2)CC1)C(=O)c1ccc(F)cc1F	IL-1B inflam inh -50.5
CC(=O)Nc1nonc1-c1nnc(SCc2cccc(Br)c2)n1C	none (no result: MCF10A rerep, SW480 rerep, IL-1B inflam inh)
CCc1ccc(C(=O)N2CCC(c3nc(-c4ccc(S(=O)(=O)N5CCCC5)cc4)no3)CC2)cc1	none (no result: ATXN viability, MCF10A rerep, SW480 rerep, ATXN2 expr inh, IL-1B inflam inh)
C=C(C)COc1ccc(-c2[nH]ncc2-c2ccc(OC)c(OC)c2)c(O)c1	MCF10A rerep 5.2µM, SW480 rerep 2.9µM, ATXN2 expr inh inconclusive (no result: ATXN viability)
Cc1ccccc1C=Nc1ccccc1C(N)=O	MCF10A rerep 3.26µM, SW480 rerep 4.11µM
CC(=O)c1sc(NC(=O)c2c(-c3ccccc3)c(-c3ccccc3)nn(C)c2=O)nc1C	none (no result: ATXN viability, MCF10A rerep, SW480 rerep, ATXN2 expr inh, IL-1B inflam inh)
CCN(CC)CCCOc1ccc(Cl)c(Cl)c1	IL-1B inflam inh -73
CC(=O)NCc1nnc2c3ccccc3c(-c3ccccc3)nn12	none
CCCCCCCCn1ccc(=N)cc1	ATXN viability inconclusive, ATXN2 expr inh inconclusive
Cc1cc(C)n(-c2ccc(C(=O)Nc3ccc(N4CCOCC4)cc3)cc2)n1	none
CCC(=O)N[C@@H]1c2ccccc2C2(CCN(Cc3ccccn3)CC2)[C@H]1OC	none (no result: MCF10A rerep, SW480 rerep, ATXN2 expr inh, IL-1B inflam inh)
O=C(COc1ccc2ccccc2c1)Nc1ccc(Br)cc1C(=O)O	MCF10A rerep 9.2µM
CN1C(=O)/C(=C2/C=Cc3ccccc3N2CCCS(=O)(=O)O)SC1=S	ATXN viability 16µM
COc1ccc(S(=O)(=O)N(Cc2nc(-c3cccc(C)c3)no2)C2CCCCC2)cc1	none (no result: ATXN viability, MCF10A rerep, SW480 rerep, ATXN2 expr inh, IL-1B inflam inh)
COC(=O)C1=CN(Cc2ccc(OC)cc2)C=C(C(=O)OC)C1c1ccsc1	MCF10A rerep inconclusive, SW480 rerep 23µM
NC(=O)c1ccccc1N=Cc1ccccn1	none (no result: ATXN viability, ATXN2 expr inh, PINK1 modulator)
Cc1nc(N2CCN(Cc3ccc(Cl)cc3)CC2)c2oc3ccccc3c2n1	MCF10A rerep inconclusive, ATXN2 expr inh inconclusive, IL-1B inflam inh -63
Cc1cc(NC(=O)CN(C)S(=O)(=O)c2ccc3c(c2)CCCC(=O)N3)ccc1Br	ATXN2 expr inh 15.8µM (no result: ATXN viability, MCF10A rerep, SW480 rerep, IL-1B inflam inh)
CC(C)(C)c1ccc(C(=O)N2CCC(c3nc4ccccc4o3)CC2)cc1	none (no result: ATXN viability, MCF10A rerep, SW480 rerep, ATXN2 expr inh, IL-1B inflam inh)
CC(C)CCCC(C)NCCC(C)C (configuration not stated)	none (no result: MCF10A rerep, SW480 rerep, IL-1B inflam inh, PINK1 modulator)
CCOC(=O)C(C)Oc1cccc2c(=O)n(CC(=O)NCCc3ccccc3)ccc12 (configuration not stated)	IL-1B inflam inh -53.4
O=C(Nc1cc(Sc2ccccn2)cc([N+](=O)[O-])c1)c1cccc(Cl)c1	ATXN viability inconclusive, ATXN2 expr inh inconclusive, IL-1B inflam inh inconclusive
